Calls of active or inactive are those of the source.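 How the source made its calls, unless noted: active means mean z-score across replicates of 1.96 or higher in either the MELAS or the Rieske mutant cell line; inactive means the rest.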
Legend:
[1] = viability loss with induced miR-34 in A549 – imaging, A549 dox-inducible miR-34, nuclei and caspase counts, primary screen (AID 1347080;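 active means compounds whose cell count with miR-34 switched on is under 0.7 times the count with it off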); conditions: A549 miR-34 inducible, Hoechst nuclei count, 48 h
[2] = MELAS cybrid and Rieske KO viability enhancers – cell-based, MELAS cybrids, Rieske KO mouse fibroblasts, CellTiter-Glo, primary screen (AID 1508586); conditions: low glucose;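 further: z relative to plate mean and SD of compound and empty wells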
[3] = stronger effect = lower value, cell number ratio, induced over uninduced
[4] = measured here: relative caspase fold change +Dox/-Dox
[5] = measured here: total cells with miR-34 induction, stronger effect = lower value
[6] = measured here: total cells without miR-34 induction
[7] = MELAS cybrid survival, CellTiter-Glo 48 h, stronger effect = higher value
[8] = Rieske KO mouse fibroblast survival, CellTiter-Glo 72 h
Further: test concentration not given here.

SMILES | fold change [1, 3] | fold change [1, 4] | cell count [1, 5] | cell count [1, 6] | z-score [2, 7] | z-score [2, 8]
CN1[C@@H]2CC[C@@H]1CC(OC(=O)C(O)c1ccccc1)C2 (some centres not stated) | 0.924 (inactive) | 0.78 | 8330 | 9020 | -0.279 (inactive) | -0.173
O=C(O)c1ccc(N2C(=O)C(=Cc3ccc(-c4ccc([N+](=O)[O-])cc4)o3)C=C2c2ccccc2)cc1 | 0.852 (inactive) | 1.02 | 7620 | 8950 | -0.417 (inactive) | 0.868
CC1C[C@H]2[C@@H]3CCC4=CC(=O)C=C[C@]4(C)[C@]3(Cl)C(O)C[C@]2(C)[C@]1(OC(=O)c1ccco1)C(=O)CCl (some centres not stated) | 0.916 (inactive) | 0.877 | 4380 | 4780 | -0.46 (inactive) | -0.518
O=C(C=Cc1ccc(O)c(O)c1)c1ccc(O)cc1O | 0.953 (inactive) | 0.45 | 8780 | 9210 | -0.304 (inactive) | -0.063
CCc1c(Cl)c(O)c(Cl)c(O)c1C(=O)OC1C(C)OC(OCC2=CC=CCC(O)C(C)=CC(CC)C(O[C@@H]3OC(C)(C)C(OC(=O)C(C)C)C(O)C3O)C(C)=CC(C)=CC[C@H](C(C)O)OC2=O)C(OC)C1O (some centres not stated) | 0.841 (inactive) | 0.698 | 6980 | 8290 | -0.301 (inactive) | -0.0909
CN1CCCN(C(=O)c2cccc(-c3ccc(C=C4C(=O)Nc5ccc(Cl)cc54)o3)c2)CC1 | 0.79 (inactive) | 4.28 | 2420 | 3060 | 0.13 (inactive) | -0.12
COCC(NC(=O)c1cnc(C)s1)C(=O)NC(COC)C(=O)NC(Cc1ccccc1)C(=O)C1(C)CO1 (configuration not stated) | 0.898 (inactive) | 1.09 | 714 | 796 | 0.992 (inactive) | -0.399
CC(NC(=O)C(O)C(C)C)C(=O)NC1C(=O)N(C)CCc2ccccc21 (configuration not stated) | 0.932 (inactive) | 0.791 | 7480 | 8020 | -0.185 (inactive) | -1.14
COc1cc(C=CC(=O)O)ccc1O | 0.929 (inactive) | 0.764 | 7790 | 8380 | -0.291 (inactive) | -1.2
O=C1C(Cl)=C(N2CCOCC2)C(=O)N1c1ccc(Cl)c(Cl)c1 | 0.939 (inactive) | 0.753 | 7840 | 8360 | -0.367 (inactive) | -0.893
Cc1cc(C(N)=O)ccc1-n1c(CCC(=O)O)ccc1-c1ccc(-n2ccnc2)cc1 | 0.953 (inactive) | 0.396 | 9360 | 9820 | -0.283 (inactive) | 0.463
C1=CCOCc2cc(ccc2OCCN2CCCC2)Nc2nccc(n2)-c2cccc(c2)COC1 | 0.848 (inactive) | 0.685 | 776 | 915 | 3.58 (active) | -5.03
Nc1nc(N)c2nc(-c3cccc(O)c3)cnc2n1 | 0.989 (inactive) | 0.893 | 6340 | 6410 | 1.29 (inactive) | -0.0279
CS(=O)(=O)c1ccc(C(O)C(CO)NC(=O)C(Cl)Cl)cc1 (configuration not stated) | 0.959 (inactive) | 1.06 | 8650 | 9010 | -0.348 (inactive) | 0.589
CC(CCC(=O)O)[C@H]1CC[C@H]2[C@@H]3C(O)C[C@@H]4CC(O)CC[C@]4(C)[C@@H]3CC[C@]12C (some centres not stated) | 0.91 (inactive) | 1.28 | 8880 | 9760 | -0.306 (inactive) | 0.756
C=CCc1ccc(O)c(-c2cc(CC=C)ccc2O)c1 | 0.923 (inactive) | 0.657 | 7490 | 8120 | 0.173 (inactive) | -0.0672
CN1CCN(C(=O)c2cc3cc(Cl)ccc3[nH]2)CC1 | 1 (inactive) | 0.614 | 8330 | 8310 | -0.282 (inactive) | -0.0205
CCCSc1nc(NC2CC2c2ccc(F)c(F)c2)c2nnn(C3CC(OCCO)C(O)C3O)c2n1 (configuration not stated) | 0.894 (inactive) | 0.998 | 6430 | 7190 | -0.266 (inactive) | -0.123
CCOC(=O)c1ccc(N2NC(=O)C(=Cc3ccc([N+](=O)[O-])o3)C2=O)cc1 | 0.912 (inactive) | 0.455 | 7420 | 8150 | -0.255 (inactive) | -2.84
CC(Oc1cc(-n2cnc3ccc(CN4CCN(C)CC4)cc32)sc1C(N)=O)c1ccccc1C(F)(F)F (configuration not stated) | 1.2 (inactive) | 0.688 | 1290 | 1080 | 0.375 (inactive) | 1.78
CC(C)C(N)C(=O)OCC(CO)OCN1C=NC2C(=O)NC(N)=NC21 (configuration not stated) | 0.916 (inactive) | 0.625 | 8420 | 9190 | -0.0737 (inactive) | -0.153
CC1(C)C(OC2OC(C(=O)O)C(O)C(O)C2OC2OC(C(=O)O)C(O)C(O)C2O)CC[C@@]2(C)[C@H]1CC[C@]1(C)[C@H]2C(=O)C=C2[C@H]3C[C@@](C)(C(=O)O)CC[C@]3(C)CC[C@]21C (some centres not stated) | 0.916 (inactive) | 0.946 | 8230 | 8990 | -0.0747 (inactive) | -0.803

Source: PubChem BioAssay
